This is an account of results in ChEMBL document CHEMBL4513142, “CO-ADD screening of Indiana University - Purdue University Indianapolis (USA) compounds”.

Where “and” joins values, the source holds several entries; their conditions need not be identical. Equal entries are not always repeated. Entries with a potency or affinity are not part of this list.

The subject of one assay is Staphylococcus aureus. The following applies: Concentration 32 ug.mL-1, ASSAY_TEST Inhibition of Bacterial Growth, detection method Absorption (OD600), MEDIA CAMHB, plate type 384well, NBS, CORNING #3640, time 18 hr.
The test system of a further assay is Escherichia coli. The following applies: Concentration 32 ug.mL-1, ASSAY_TEST Inhibition of Bacterial Growth, detection method Absorption (OD600), MEDIA CAMHB, plate type 384well, NBS, CORNING #3640, time 18 hr.

Usually Inhibition stands for the drop in the measured response relative to a control, in per cent. Consider `CC(C)[C@H](NC(=O)c1cccc(C(F)(F)F)c1)C(=O)O`, for which the Inhibition in the assay with Staphylococcus aureus (32 ug/mL) is 19.09% and 11.5%; with Escherichia coli (32 ug/mL), 0.57% and -0.75%.
Take `NC(Cc1ccccc1F)C(=O)O.O=C(O)C(F)(F)F` (stereo not given): the Inhibition in the assay with Staphylococcus aureus (32 ug/mL) is 11.55% and 11.5%; with Escherichia coli (32 ug/mL) it was 17.44% and 15.69%.
For the compound `[C-]#[N+]c1ccc(C(=O)NC(Cc2ccccc2F)C(=O)NCCC)cc1` (stereo not given), the Inhibition in the assay on Staphylococcus aureus was determined as 22.89%; in the assay on Escherichia coli it was 11.79%.
With `Cc1ccc(C(=O)NC(Cc2ccccc2C#N)C(=O)O)cc1` (stereo not given), the Inhibition in the assay on Staphylococcus aureus (32 ug/mL) was 24.12% and 21.1%; with Escherichia coli (32 ug/mL), 12.75% and 9.35%.
For the compound `[C-]#[N+]c1ccc(C(=O)NC(Cc2ccc(F)cc2)C(=O)NCCC)cc1` (stereo not given), the Inhibition was found to be 26.08% in the assay on Staphylococcus aureus and 15% with Escherichia coli.
With `COc1cc(C(=O)N[C@@H](CC(C)C)C(=O)O)ccc1O`, the Inhibition in the assay on Staphylococcus aureus (32 ug/mL) was 20.35% and 19.19%; in the assay with Escherichia coli (32 ug/mL) it was 10.4% and 9.74%.
Consider `O=C(N[C@@H](Cc1ccccc1)C(=O)O)C1CCCCC1`, for which the Inhibition is 12.87% and 13.13% in the assay on Staphylococcus aureus (32 ug/mL); 2.23% and -1.68% in the assay on Escherichia coli (32 ug/mL).
As to `NC(Cc1cccc(F)c1)C(=O)O.O=C(O)C(F)(F)F` (stereo not given), the Inhibition with Staphylococcus aureus (32 ug/mL) was 11.07% and 11.98%; in the assay on Escherichia coli (32 ug/mL) it was 9.03% and 16.34%.
Consider `NC(=O)[C@H](Cc1ccccc1)NC(=O)c1c(F)c(F)c(F)c(F)c1F`, for which the Inhibition in the assay with Staphylococcus aureus (32 ug/mL) was 22.06% and 27.14%; in the assay on Escherichia coli (32 ug/mL), 6.54% and 12.4%.
On to `CC(C)C[C@H](NC(=O)c1cccnc1)C(N)=O`, for which the Inhibition in the assay with Staphylococcus aureus (32 ug/mL) is 11.42% and -3.35%; with Escherichia coli (32 ug/mL) it was -6.61% and -6.83%.
`[C-]#[N+]c1ccc(C(=O)NC(CC#C)C(=O)NCCC)cc1` (stereo not given): the Inhibition turned out to be 27.84% with Staphylococcus aureus and 17.34% with Escherichia coli.
Regarding `Cc1ccc(C(=O)NC(Cc2cc(F)c(F)cc2F)C(=O)O)cc1` (stereo not given), the Inhibition is 24.46% and 19.13% in the assay with Staphylococcus aureus (32 ug/mL); 4.35% and 11.7% in the assay with Escherichia coli (32 ug/mL).
For `CCCNC(=O)C(Cc1ccccc1C)NC(=O)c1ccc(C(F)(F)F)cc1` (stereo not given), the Inhibition came to 28.42% in the assay with Staphylococcus aureus and 15.38% with Escherichia coli.
Turning to `NC(=O)[C@@H]1CCCN1C(=O)c1ccccn1`, the Inhibition with Staphylococcus aureus (32 ug/mL) is 30.13% and 31.7%; in the assay on Escherichia coli (32 ug/mL), 20.95% and 16.57%.
For `NC(Cc1ccc(F)c(F)c1)C(=O)O.O=C(O)C(F)(F)F` (stereo not given), the Inhibition with Staphylococcus aureus (32 ug/mL) is 14.42% and 15.4%; in the assay with Escherichia coli (32 ug/mL), 15.3% and 11.55%.
